Cytotoxicity call data for 38 compounds are collected here from the antibiotic and cytotoxicity screens of Wong et al. (2023).

In all, about 39,000 compounds went through this assay and about 3,300 (8.5%) were called active. What follows is part of a selection rich in actives, with near analogues and random picks from the rest.

In this assay the test system is HepG2. Briefly: cytotoxicity call (relative viability < 0.9). Conditions: 10 µM.
Consider `C[C@H](CO)N1C[C@H](C)[C@H](CN(C)Cc2ccc(C(F)(F)F)cc2)OCCCC[C@H](C)Oc2ccc(NS(=O)(=O)c3cn(C)cn3)cc2C1=O`, for which the cytotoxicity call was “inactive”.
In the case of `C[C@@H]1CCCCO[C@H](CN(C)C(=O)NC2CCCCC2)[C@H](C)CN([C@@H](C)CO)C(=O)c2cc(NC(=O)Nc3ccc(C(F)(F)F)cc3)ccc2O1`, the cytotoxicity call is “inactive”.
Take `COc1ccc(CN(C)C[C@@H]2OCCCC[C@H](C)Oc3ccc(NC(=O)Nc4ccc(C(F)(F)F)cc4)cc3C(=O)N([C@@H](C)CO)C[C@@H]2C)cc1`: the cytotoxicity call was “active”.
The entry for `CC(C)CC#Cc1ccc2c(c1)O[C@@H](CN(C)C(=O)c1cccnc1)[C@H](C)CN([C@H](C)CO)S2(=O)=O` is “inactive”.
Consider `Cc1noc(C)c1NC(=O)Nc1cccc2c1O[C@@H](CN(C)Cc1ccc(C(=O)Nc3ccccc3N)cc1)[C@@H](C)CN([C@H](C)CO)C2=O`, for which the cytotoxicity call was “inactive”.
The entry for `CC(C)(O)C#Cc1cccc(-c2nc(C(=O)NCCCN3CCOCC3)cc3c2[C@@H](CCO)N(S(=O)C(C)(C)C)C3)c1` (stereo partly drawn) is “inactive”.
The entry for `C[C@H]1CN([C@@H](C)CO)S(=O)(=O)c2ccc(C#CC3CC3)cc2O[C@H]1CN(C)Cc1ccccc1F` is “inactive”.
The entry for `C[C@H](CO)N1C[C@H](C)[C@@H](CN(C)C(=O)Nc2ccc3c(c2)OCO3)OCCCC[C@H](C)Oc2ccc(NS(=O)(=O)c3ccc(Cl)cc3)cc2C1=O` is “inactive”; for `COc1ccc(C#Cc2ccc3c(c2)O[C@@H](CN(C)C(=O)CN2CCOCC2)[C@H](C)CN([C@@H](C)CO)S3(=O)=O)cc1` it is “inactive”; for `C=C/C=C/[C@@H]1C(=C)CN2[C@H]1[C@H](Cc1ccccc1)OC(=O)[C@@H]2Cc1ccc(-n2cc(COc3ccccc3/C=C(C)/C=C/C(=O)NO)nn2)cc1` it is “inactive”.
As to `CC(C)NC(=O)Nc1ccc2c(c1)CC(=O)N([C@@H](C)CO)C[C@@H](C)[C@@H](CN(C)Cc1ccc(Oc3ccccc3)cc1)O2`, the cytotoxicity call was “inactive”.
Next, `Nc1nnc([C@H]2CCCO2)o1`: “inactive”.
The entry for `Cc1noc(C)c1S(=O)(=O)Nc1cccc2c1O[C@H](CN(C)C(=O)Nc1ccc3c(c1)OCO3)[C@H](C)CN([C@@H](C)CO)C2=O` is “inactive”; for `C[C@H]1CCCCO[C@H](CN(C)C(=O)Nc2ccc(F)cc2)[C@@H](C)CN([C@@H](C)CO)C(=O)c2cc(NC(=O)c3ccncc3)ccc2O1` it is “inactive”.
The entry for `C[C@@H]1CCCCO[C@@H](CN(C)Cc2ccc(C(F)(F)F)cc2)[C@@H](C)CN([C@H](C)CO)C(=O)c2cc(NS(=O)(=O)c3ccccc3)ccc2O1` is “active”.
Consider `C[C@@H]1CN([C@H](C)CO)C(=O)c2cc(NC(=O)c3ccccc3)ccc2O[C@@H](C)CCCCO[C@@H]1CN(C)Cc1ccc(Cl)c(Cl)c1`, for which the cytotoxicity call is “active”.
Next, `O=C(NCCn1ncc2c(=O)n(Cc3ccccc3)cnc21)c1ccc(S(=O)(=O)N2CCOCC2)cc1`: “inactive”.
The entry for `COc1ccc(-c2cnc3c(c2)C(=O)N([C@H](C)CO)C[C@@H](C)[C@@H](CN(C)C(=O)Cc2ccccn2)O3)cc1` is “inactive”; for `C[C@H]1CN([C@@H](C)CO)C(=O)c2c(c3ccccc3n2C)-c2ccccc2CO[C@@H]1CN(C)S(=O)(=O)c1ccc(Cl)cc1` it is “active”; for `C[C@H]1CN([C@@H](C)CO)C(=O)c2cccc(NC(=O)Nc3ccc(C(F)(F)F)cc3)c2O[C@@H]1CN(C)Cc1ccc(C(=O)Nc2ccccc2N)cc1` it is “inactive”.
Consider `COc1ccc(CCC(=O)c2c(O)cc(O[C@@H]3O[C@H](CO)[C@@H](O)[C@H](O)[C@H]3O[C@@H]3O[C@@H](C)[C@H](O)[C@@H](O)[C@H]3O)cc2O)cc1O`, for which the cytotoxicity call was “inactive”.
As to `C[C@@H]1CN([C@@H](C)CO)C(=O)c2cc(NC(=O)c3ccncc3)ccc2O[C@@H]1CN(C)S(=O)(=O)c1ccc(F)cc1`, the cytotoxicity call is “inactive”.
Next, `CC(C)NC(=O)Nc1ccc2c(c1)C(=O)N([C@@H](C)CO)C[C@@H](C)[C@@H](CN(C)Cc1ccc(C(F)(F)F)cc1)OCCCC[C@H](C)O2`: “inactive”.
In the case of `COc1ccc(C#Cc2cnc3c(c2)C(=O)N([C@H](C)CO)C[C@H](C)[C@H](CN(C)S(=O)(=O)c2ccc(C)cc2)O3)cc1OC`, the cytotoxicity call was “inactive”.
`CC(=O)O[C@@H]1[C@H](OC(C)=O)N(C(C)=O)C(=O)N1C(C)=O`: the cytotoxicity call was “inactive”.
Next, `C[C@H]1CC/C=C\[C@H]2O[C@@]34C=CCN(c5ccc(Cl)cc5)C(=O)[C@H]3N(CCO)C(=O)[C@]4(C)[C@@H]2C(=O)O1`: “inactive”; `C[C@@H]1CN([C@@H](C)CO)S(=O)(=O)c2ccc(C#CC3CCCCC3)cc2O[C@@H]1CN(C)C(=O)Cc1ccncc1`: “inactive”; `C[C@@H]1CN([C@@H](C)CO)C(=O)Cc2cc(NS(C)(=O)=O)ccc2O[C@H]1CN(C)S(=O)(=O)c1ccccc1`: “inactive”.
The entry for `CC(=O)N(O)CCCCCNC(=O)CCC(=O)N(O)CCCCCNC(=O)CCC(=O)N(O)CCCCCN` is “active”.
Next, `C[C@H]1CN([C@@H](C)CO)C(=O)c2cccc(NC(=O)Nc3ccc(F)cc3)c2O[C@@H]1CN(C)Cc1ccc(-c2ccccc2)cc1`: “inactive”.
Turning to `COc1ccc(NC(=O)Nc2ccc3c(c2)C(=O)N([C@H](C)CO)C[C@@H](C)[C@H](CN(C)S(=O)(=O)c2ccc(C)cc2)OCCCC[C@H](C)O3)cc1`, the cytotoxicity call was “active”.
Next, `Cc1ccc(S(=O)(=O)N(C)C[C@@H]2Oc3cc(C#Cc4ccccc4)ccc3S(=O)(=O)N([C@H](C)CO)C[C@@H]2C)cc1`: “inactive”; `COc1cc(C(=O)OCCN2CCN(CCOC(=O)c3cc(OC)c(OC)c(OC)c3)CC2)cc(OC)c1OC`: “inactive”; `C[C@@H]1CN([C@H](C)CO)C(=O)c2cc(NC(=O)NC3CCCCC3)ccc2O[C@@H]1CN(C)S(C)(=O)=O`: “inactive”.
Turning to `C[C@@H]1CCCCO[C@H](CN(C)S(=O)(=O)c2ccc(Cl)cc2)[C@H](C)CN([C@H](C)CO)C(=O)c2cc(NC(=O)C3CCCCC3)ccc2O1`, the cytotoxicity call was “active”.
Next, `C[C@@H]1CCCCO[C@@H](CN(C)Cc2ccccc2)[C@@H](C)CN([C@@H](C)CO)C(=O)c2cc(NS(=O)(=O)c3ccc(Cl)cc3)ccc2O1`: “inactive”; `COc1ccc(CN(C)C[C@@H]2Oc3c(NS(=O)(=O)c4cn(C)cn4)cccc3C(=O)N([C@H](C)CO)C[C@H]2C)cc1`: “inactive”.
Turning to `COc1ccc(NC(=O)N(C)C[C@@H]2Oc3ccc(NS(=O)(=O)c4cn(C)cn4)cc3CC(=O)N([C@H](C)CO)C[C@H]2C)cc1`, the cytotoxicity call was “inactive”.
